PubChem BioAssay AID893 (National Center for Advancing Translational Sciences (NCATS), 2007)
About 5,700 (7.6%) of roughly 75,000 compounds were called active. Where a call stands in place of a potency, no number is given. About 7% were inconclusive and are not listed. This is one part of a sample in which actives are shown more often than they occur. Calls come from the whole dose curve; as a rule, active = well fitted inhibition curve with a large enough effect; inconclusive = small, poorly fitted or top-dose-only effect; inactive = no such curve, though single readings can be large or run the other way.

The molecules below were run against 3-hydroxyacyl-CoA dehydrogenase type-2 (Homo sapiens) (UniProt Q99714) (assay: qHTS Assay for Inhibitors of HSD17B4, hydroxysteroid (17-beta) dehydrogenase 4). Settings: recombinant HSD17B10, NADH fluorescence kinetic; series mostly up to 57.1 µM.
Description: Assay Overview: NIH Molecular Libraries Screening Centers Network [MLSCN] NIH Chemical Genomics Center [NCGC] Structural Genomics Consortium [SGC] Grant number: None HADH2: Hydroxyacyl-Coenzyme A dehydrogenase, type II, was supplied by researchers at the Structural Genomics Consortium, Oxford University lab (PI Udo Oppermann). The mitochondrial enzyme 17-hydroxysteroid dehydrogenase type 10 (HSD17-10) previously classified as type II hydroxyacyl-CoA dehydrogenase (HADH2) catalyzes the NAD+ dependent oxidation of a variety of substrates including acyl-CoAs, androgens and neurosteroids as well as bile acids(Shafqat N, Marschall HU, Filling C, et al. Biochemical Journal. 2003;376(Pt 1):49-60). […] The enzyme was produced by E.coli fermentation as His-tagged recombinant for the purpose of X-ray structure determination, and had been mass-spectrometry characterized. Inhibition of HADH2 activity was screened by utilizing beta-hydroxybutyryl coenzyme A as an electron donor and NAD+ as an electron acceptor/cofactor. An increase in the fluorescence intensity due to conversion of NAD+ to NADH was used to measure the enzyme activity.
Assay Protocol: Buffer: 100 mM Tris-HCl pH 9.0, containing 0.01 % Tween-20. Reagents/Controls: Buffer in columns 3 and 4 as negative control (no enzyme). Substrate/cofactor solution: 1 mM NAD+ and 90 uM beta-hydroxybutyryl coenzyme A (Sigma-Aldrich, St. Louis, MO) final concentrations dispensed throughout the plate. Enzyme: 20 nM HADH2 final concentration in columns 1, 2, 5-48. Column 1 is neutral (100% activity). Column 2 contained titration of apomorphine (Sigma-Aldrich, A 4393, PubChem CID 2215, top concentration 500 uM, then 1:2 dilution in duplicate) Assay Steps: Three uL of enzyme were dispensed to 1536-well Greiner black solid bottom plates. Compounds and controls (23 nL) were transferred via Kalypsys PinTool. The plates were incubated for 15 min at room temperature, and then 1 uL of substrate/cofactor solution was added to start the reaction. The plates were immediately transferred to and read every 30 seconds for 4 min on ViewLux High-throughput CCD imager (Perkin-Elmer) using 360 nm excitation and 450 nm emission fluorescence protocol. The fluorescence intensity difference between the last and the first time points was used to compute reaction progress.
Note: nearly all actives have a fitted effect of over 70% in size.
Potency is the fitted concentration of half-maximal effect.

SMILES | Potency | activity change, negative = inhibition
N#Cc1c(Cl)c(Cl)c(Cl)c(C#N)c1Cl | inactive | –
CC(C)(C)[C@]1(O)C[C@@H]2OC(=O)C[C@@]23C(=O)O[C@@H]2OC(=O)[C@H](O)[C@]213 | inactive | –
CC[C@@](O)(C(=O)O)c1cc2n(c(=O)c1CO)Cc1cc3ccccc3nc1-2 | 3.16 µM (active) | –
CC[C@@H]1CN2CC[C@@H]1C[C@H]2[C@H](O)c1ccnc2ccc(OC)cc12 | 25.1 µM (active) | –
NCC[Se][Se]CCN | 0.794 µM (active) | –
CCN1C[C@@]2(COC)CC[C@H](OC)[C@]34[C@@H]1[C@]1(OCO[C@@]15C[C@@H](OC)C1C[C@H]3[C@H]5[C@@H]1OC)[C@H](O)[C@@H]24 | inactive | –
C=CCSSCC=C | inactive | –
ClC(Cl)=C(Cl)C(Cl)=C(Cl)Cl | inactive | –
COc1ccc(C2Oc3c(I)c(OC)cc(OC)c3CC2O)cc1OC (centres undefined) | inactive | –
C[C@@]12CCC3C(CC[C@@H]4CC(O)CC[C@@]34C)C1CCC2O (some centres undefined) | inactive | –
Cc1cccc2c3c(ccc12)C1=C(C(=O)C3=O)C(C)CO1 (centres undefined) | 20 µM (active) | –
CC(C)CC(C)Nc1ccc(Nc2ccccc2)cc1 (centres undefined) | inactive | –
CCN(CC)CCOC(=O)c1cc2cc(COC)ccc2o1 | 25.1 µM (active) | –
O=C(c1cc2nc(-c3ccccc3)cc(-c3ccccc3)n2n1)N1CCC2(CC1)OCCO2 | 31.6 µM (active) | –
COc1cc(C[C@H](C)N)c(OC)cc1I | inactive | –
C[C@H]1CC[C@@]2(NC1)O[C@@H]1C[C@H]3[C@@H]4CC=C5C[C@@H](O)CC[C@]5(C)[C@@H]4CC[C@]3(C)[C@@H]1[C@@H]2C | inactive | –
CCCCN1C2CCC1CC(OC(c1ccc(F)cc1)c1ccc(F)cc1)C2 (centres undefined) | inactive | –
CN(C)C1C(=O)C(C(N)=O)=C(O)[C@@]2(O)C(=O)C3=C(O)c4c(O)cccc4[C@@](C)(O)C3C[C@@H]12 (some centres undefined) | inactive | –
c1ccc(N2CC[C@@]3(CCCNC3)C2)nc1 | 31.6 µM (active) | –
CNC(C)[C@@H](O)c1ccccc1 (some centres undefined) | inactive | –
CN1[C@@H]2CC[C@H]1CC(NC(=O)c1nn(C)c3ccccc13)C2 (some centres undefined) | 20 µM (active) | –
c1ccc(CCCCN2CCC(c3ccccc3)CC2)cc1 | inactive | –
CCCCC#N | inactive | –
CCOC(=O)c1c(N)n(Cc2ccccc2)c2nc3ccccc3nc12 | 15.8 µM (active) | –
Fc1ccc(C(OCCN2CCN(C/C=C\c3ccccc3)CC2)c2ccc(F)cc2)cc1 | inactive | –
N#CCCCl | inactive | –
CCNC[C@H](O)c1cccc(O)c1 | inactive | –

SMILES | Potency | activity change, negative = inhibition
CCC(C)C(=O)O[C@@H]1C[C@@]2(C)C(c3ccoc3)OC(=O)CC23OC2(C)O[C@@]14[C@@]1(C)C(CC(=O)OC)C5(C)CC1(O)C(O)(C5OC(=O)C1(C)OC1C)C(OC(C)=O)[C@@]34O2 (some centres undefined) | inactive | –
COC1CC(OC2CC[C@@]3(C=O)C4CC[C@]5(C)C(C6=CC(=O)OC6)CC[C@@]5(O)C4CC[C@]3(O)C2)OC(C)C1O (some centres undefined) | inactive | –
Cc1cccc(-n2c(C)nc3cc(C(=O)N4CCC5(CC4)OCCO5)ccc32)c1 | inactive | –
CN1C2CC3CC1C(O3)C2O (centres undefined) | inactive | –
C[C@H](CCC(=O)O)[C@H]1CC[C@@H]2[C@H]3CC[C@H]4C[C@H](O)CC[C@@]4(C)[C@@H]3CC[C@@]21C | – | -3.04% [at 11.4 µM] (inactive)
O=C1C2(Cl)C3(Cl)C4(Cl)C(Cl)(Cl)C5(Cl)C3(Cl)C1(Cl)C5(Cl)C24Cl (centres undefined) | inactive | –
Cc1ccc(S(=O)(=O)O[C@H]2CN3CCC2CC3)cc1 | – | 7.71% [at 11.4 µM] (inactive)
O=C(c1cc(-c2ccncc2)nc2ccccc12)N1CCC2(CC1)OCCO2 | inactive | –
CC(C)(C)C(O)(CCc1ccc(Cl)cc1)Cn1cncn1 (centres undefined) | inactive | –
O=C(NCC(c1cccnc1)N1CCN(c2ccccc2)CC1)Oc1ccccc1 (centres undefined) | inactive | –
NC(=O)c1ccc(OC[C@H](O)CN2CC=C(c3ccc(F)cc3)CC2)cc1 | inactive | –
Clc1ccccc1 | inactive | –
CC(=O)OC1C2CCC3C1(CC(O)[C@@]1(O)[C@@H](CC(O)C1(C)C)[C@]3(C)O)C[C@@]2(C)O (some centres undefined) | inactive | –
c1ccc(CN2CC[C@@]3(CCCNC3)C2)cc1 | inactive | –
CC(C)(c1ccc(OC[C@@H]2CO2)cc1)c1ccc(OC[C@H]2CO2)cc1 | inactive | –
CCN1C[C@]2(COC)C(O)C[C@H](OC)[C@@]34C5C[C@]6(O)C(OC)C(O)[C@](OC(C)=O)(C5C6OC(=O)c5ccccc5)C(C(OC)C23)C14 (some centres undefined) | inactive | –
N[C@H](Cc1o[nH]c(=O)c1Cl)C(=O)O | inactive | –
c1csc(CN2CCCC3(CCNCC3)C2)n1 | inactive | –
CC(=O)c1c(O)c(C)c(O)c(Cc2c(O)c3c(c(C(=O)/C=C\c4ccccc4)c2O)OC(C)(C)C=C3)c1O | 31.6 µM (active) | –
CS(=N)(=O)CC[C@H](N)P(=O)(O)O (some centres undefined) | – | -1.1% [at 11.4 µM] (inactive)
CCOC(=O)c1c(-c2ccccc2)oc2ccc(OC(=O)N(C)C)cc12 | 31.6 µM (active) | –
C[C@@]12CC[C@H](O)C[C@@H]1CC[C@@H]1[C@@H]2CC[C@@]2(C)[C@@H](C3=CC(=O)OC3)[C@H](O)C[C@]12O | – | 5.61% [at 11.4 µM] (inactive)
Cc1cccc([C@H](C)c2cnc[nH]2)c1C | inactive | –
CC(C)(Cc1c[nH]c2ccc(Cl)cc12)NCCOc1ccccc1OCC1CC1 | inactive | –
N[C@H](C(=O)O)c1cc(=O)[nH]o1 | inactive | –
COc1cc2c(cc1OC)[C@@H]1C(=O)c3ccc(O)c(CC=C(C)C)c3OC1CO2 (some centres undefined) | inactive | –
CC1=CC(=O)C2=C(C)C[C@H](O)[C@H]3[C@H](C)C(=O)O[C@@H]3C12 (some centres undefined) | inactive | –
